# From PubChem BioAssay (NCATS)
# Activity calls are given as the source filed them. The rule behind the calls is not given here.
# Assay: qHTS assay for small molecule activators of the human pregnane X receptor (PXR) signaling pathway (AID 720659)
# Settings: DPX-2 HepG2 CYP3A4-luciferase, 24 h; series mostly up to 92.3 µM
row,Compound,outcome
1,O=C(O)C(Br)Br,inactive
2,Oc1c(Cl)c(Cl)cc(Cl)c1Cl,inactive
3,CN(C)c1ccc(N(C)C)cc1,inactive
4,O=[N+]([O-])c1c(Cl)c(Cl)c(Cl)c(Cl)c1Cl,inactive
5,ClCC(Cl)Cl,inactive
6,C=CC(=O)OCCO,inactive
7,CC(C)Br,inactive
8,O=[N+]([O-])c1ccc(O)c([N+](=O)[O-])c1,inactive
9,CC(C)[N+](=O)[O-],inactive
10,CCCC[N+](=O)[O-],inactive
11,Cc1cc(-c2cc(C)c(N)c(C)c2)cc(C)c1N,inactive
12,CCN(N=O)C(N)=O,inactive
13,N#CC(Cl)(Cl)Cl,inactive
14,CCCCC(CC)COC(=O)c1ccc(C(=O)OCC(CC)CCCC)c(C(=O)OCC(CC)CCCC)c1 (stereo unspecified),inactive
15,O=C(O)C(Br)CBr (stereo unspecified),inactive
16,Nc1c(Br)cc([N+](=O)[O-])cc1[N+](=O)[O-],inactive
17,O=[N+]([O-])c1ccccc1CCl,inactive
18,N#CC(Br)Br,inactive
19,O=C(O)C(Cl)Br (stereo unspecified),inactive
20,O=C(O)c1cccc(Cl)c1,inactive
21,O=[N+]([O-])c1cc(Cl)c(Cl)c(Cl)c1,inactive
22,CC(C)(COCC1CO1)COCC1CO1 (stereo unspecified),inactive
23,COc1ccccc1N,inactive
24,CC(C)(C)OOC(=O)c1ccccc1,inactive
25,COC(C)(C)C,inactive
26,C(CCOCC1CO1)COCC1CO1 (stereo unspecified),inactive
